The list is not random: actives were taken first. Their share in the collection is about 4%.
Glioma ERSR ind: ER stress response induction in glioma; U87-MG GRP78 promoter luciferase reporter, 16 h; 420,000 compounds, 0.02% hits; Potency, µM, inactives show top-dose activation, actives largely listed as activators; active means well fitted activation curve with a large enough effect; inconclusive means small, poorly fitted or top-dose-only effect; inactive means no such curve, though single readings can be large or run the other way; further: potency means the concentration at half of the fitted maximal effect; series mostly up to about 76 µM; % of control where 0% means no effect; nearly all actives have a fitted effect of over 35% in size
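Stably transfected U87-MG human glioma cells carrying a GRP78-based luminescent sensor were seeded at 1000 cells/well, pin-dosed with compounds and incubated 16 h. Luciferase reagent was then added, and end-point luminescence was read after 10 min at room temperature.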
D1 PAM: potentiators of human D1 dopamine receptor | HEK293 TREx D1 cells, calcium flux, dopamine EC20 potentiation | potentiation, % at 10 µM | 360,000 compounds, 0.036% hits | AID 504651; in the data active means potentiation above about 30%; further: 0% is about no effect
Target sequence (P21728 whole entry, looked up): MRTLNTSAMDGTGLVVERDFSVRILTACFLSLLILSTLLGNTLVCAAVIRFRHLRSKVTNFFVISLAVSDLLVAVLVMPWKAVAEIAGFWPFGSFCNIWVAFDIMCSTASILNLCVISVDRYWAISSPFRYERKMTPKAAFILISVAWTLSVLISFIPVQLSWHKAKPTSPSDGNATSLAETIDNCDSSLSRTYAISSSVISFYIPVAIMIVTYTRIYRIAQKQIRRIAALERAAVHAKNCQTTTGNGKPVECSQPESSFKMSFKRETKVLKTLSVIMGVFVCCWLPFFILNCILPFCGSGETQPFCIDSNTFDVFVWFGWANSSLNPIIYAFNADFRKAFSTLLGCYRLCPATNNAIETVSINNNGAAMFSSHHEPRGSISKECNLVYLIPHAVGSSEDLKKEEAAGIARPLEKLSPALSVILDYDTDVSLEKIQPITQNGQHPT
D1 agonist: activates the human D1 dopamine receptor; P21728; activation, % at 2 µM; HEK293 T-REx D1 cells, calcium flux, agonist mode; 360,000 compounds, 1% hits; AID 504660; further: 0% is about no effect
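Tetracycline-induced HEK293 TREx D1 cells, force-coupled to calcium signalling, were dye-loaded with a no-wash calcium kit. Compound was pin-added after a 10 s baseline. Fluorescence was read kinetically at 1 cycle/s for 180 s, with calcium rises flagged as agonism.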
D1 antag: antagonists of human D1 dopamine receptor; activity change, negative = inhibition, % at 10 µM; HEK293 TREx D1 cells, calcium flux, dopamine EC80; hits give low values; AID 504652; 360,000 compounds, 3.2% hits; P21728; in the data active means activity change below about -30%; further: on the % scale 0 is the no-effect control and ±100 the full control effect
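HEK293 T-REx cells expressing inducible, force-coupled D1 receptor; no-wash Ca dye, 30–90 min RT. Cmpd → 180 s read at 1 Hz → EC80 DA → 180 s read.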
TRHR agonist: agonists of human TRH receptor; activation, % at 2 µM; P34981; AID 493084; 360,000 compounds, 0.18% hits; TRHR cells, calcium flux fluo-8, FDSS agonist mode; further: 0% is about no effect
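TRHR-expressing cells, plated overnight in medium with 10% serum, were loaded with fluo-8 calcium dye at room temperature. After a 10 s baseline, library compound was pin-added and calcium release was recorded kinetically (ex 480/em 530) as agonist response.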
TRHR enhancer: allosterically enhances the human TRH receptor. P34981. TRHR cells, fluo-8 calcium fluorescence, EC20 TRH enhancement. enhancement, % at 2 µM. 360,000 compounds, 0.66% hits; in the data active means enhancement above about 30%; further: 0% is about no effect
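Enhancer read-out: after compound pinning and an initial kinetic agonist-mode read, an EC20 of TRH (10 nM final) was injected and fluo-8 calcium signal (Ex 480/Em 530) followed at 1 s/cycle for 100 cycles in TRHR-expressing cells.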
* marks the source's active call; other numbers are inactive results; ? = inconclusive; . = not tested or not shown. Unless noted, no stated cut-off is given here; in the data, active means activation above about 30%; inactive means the rest.

SMILES | Glioma ERSR ind | D1 PAM | D1 agonist | D1 antag | TRHR agonist | TRHR enhancer
NC(=O)c1c(NC(=O)c2ccccc2Cl)sc2c1CCC2 | 3% | -2 | 2 | 5 | 0 | 36*
CN(CC(=O)NCc1ccc(Cl)cc1)S(=O)(=O)c1ccc2c(c1)c(=O)n(C)c(=O)n2C | 1% | 4 | 0 | -44* | 0 | 24
O=S(=O)(c1ccc(C(F)(F)F)cc1)N1CCN(S(=O)(=O)c2ccc3c(c2)OCCO3)CC1 | . | 7 | -1 | 11 | 0 | -1
Cc1cc(C(=O)OCC(=O)N(C)c2ccccc2)ccc1[N+](=O)[O-] | -1% | -7 | 0 | -23 | -1 | 35*
COc1ccc(N=C2S/C(=C\c3ccc(N4CCOCC4)o3)C(=O)N2CCc2c[nH]c3ccccc23)cc1 | . | -4 | 17 | -30* | 0 | -18
CC1(C)OC(C(O)(c2ccccc2)c2ccccc2)[C@@H](C(O)(c2ccccc2)c2ccccc2)O1 (some centres not stated) | -1% | -9 | 6 | -12 | 4 | -15
Cc1c(-c2ccc(O)cc2)nc2nc(-c3ccccc3)c(-c3ccccc3)nn12 | . | -10 | 86* | 6 | 15 | -6
CCCOc1ncnc2c1[nH]c1ccc(C)cc12 | -3% | -6 | 10 | -27 | 0 | 3
CN(C)S(=O)(=O)c1ccc(Cl)c(C(=O)NCc2ccco2)c1 | -3% | -5 | 4 | -14 | 1 | 4
CC(C)N(Cc1ccccc1)C(=S)NC1CCCCC1 | -5% | -15 | 5 | -31* | 0 | 0
COc1ccc2oc(C(=O)Nc3ccc(S(=O)(=O)N(C)C4CCN(C)CC4)cc3)c(C)c2c1 | -8% | -11 | 37* | -49* | 4 | -4
COc1cc(CSc2nnnn2-c2ccc(C)cc2)cc(OC)c1OC | -4% | 0 | 39* | -7 | 0 | -3
CCOC(=O)N1CCN(C(=O)CCn2c(=S)[nH]c3ccsc3c2=O)CC1 | -1% | -4 | -1 | -49* | -1 | 39*
O=C(O)c1ccccc1C(=O)Nc1ccc(Nc2ccc([N+](=O)[O-])cc2[N+](=O)[O-])cc1 | -3% | 3 | 0 | -12 | 0 | 35*
CN(C)c1ccc(C(C(=O)NCC2CCCO2)N(C(=O)c2snc(C(N)=O)c2N)c2ccccc2)cc1 (configuration not stated) | -2% | -6 | 3 | -15 | 0 | 7
CCOC(=O)N1CCN(C(=O)CCn2c(=O)[nH]c3ccsc3c2=O)CC1 | 1% | -5 | 3 | 14 | 0 | -5
CSc1ccc2c(c1)[C@H](N1CCN(C)CC1)Cc1ccccc1S2 | -1% | . | . | . | . | .
Cc1coc2cc3oc(=O)c4c(c3cc12)CCCC4 | -1% | 0 | 1 | -45* | 0 | -10
CCCCCC(O)CCCC(=O)O (configuration not stated) | -3% | . | . | . | . | .
CN(C)S(=O)(=O)c1ccc(C(=O)N2CCCC2c2nc3ccccc3s2)cc1 (configuration not stated) | 2% | -3 | 0 | -29 | 0 | 0
Cc1ccc(C(=O)C(C)OC(=O)Cc2c[nH]c3ccccc23)cc1 (configuration not stated) | -3% | -1 | 3 | 4 | 0 | -3
O=C(O)C1CCC(=O)N1Cc1ccc(F)cc1 (configuration not stated) | 5% | -6 | 0 | 4 | 0 | 3
O=C1CC(=O)N(C2CCCCC2)C(=O)N1c1ccccc1S(=O)(=O)Oc1ccccc1 | -2% | . | . | . | . | .
CCn1c(C)nc2cc(C(=O)n3cc(C(=O)c4cc(F)ccc4O)cn3)ccc21 | . | -5 | 4 | 7 | 1 | 30*
COc1ccccc1N1CCN(CCCCCCOc2ccc(F)cc2)CC1 | -2% | -21 | 8 | -45* | -1 | -1
SMILES | Glioma ERSR ind | D1 PAM | D1 agonist | D1 antag | TRHR agonist | TRHR enhancer
CCCc1nc(C(C)(C)O)c(C(=O)O)n1Cc1ccc(-c2ccccc2-c2nn[nH]n2)cc1 | . | 0 | 0 | -43* | 0 | -1
c1ccc(CNCCC(Cc2ccccc2)c2ccco2)cc1 (configuration not stated) | -6% | -6 | 19 | -2 | 1 | 2
Cc1ccc(-c2ccc(CCC(=O)O)n2-c2ccc(C)c(Cl)c2)cc1 | 5% | -1 | -1 | 9 | -1 | -4
CCc1ccc(N(C(=O)c2csnn2)C(C(=O)NC(C)(C)C)c2ccccn2)cc1 (configuration not stated) | 8% | 0 | 3 | 1 | 0 | -7
COc1cc(OC)cc(C(=O)NCC2CCCN(Cc3ccc(SC)cc3)C2)c1 (configuration not stated) | -4% | -1 | 4 | -22 | -1 | -16
CC(=O)c1c(C)[nH]c(C(=O)Nc2ccc(F)cc2F)c1C | 3% | -4 | 2 | -15 | -1 | 36*
CCOC(=O)C1CCC(CN(Cc2cccc(Br)c2)S(=O)(=O)c2ccc(C)cc2)CC1 (configuration not stated) | -6% | 0 | 32* | 22 | 2 | -3
Cn1c(-c2ccc(=O)[nH]c2)nc2ccccc21 | 11% | 1 | 15 | 9 | 0 | 3
CCCNC(=O)C(=O)NCC1CCCN1CC (configuration not stated) | -6% | 3 | 2 | 10 | 0 | 27
CCOC(=O)/C(C#N)=C/C=C1\C=Cc2ccccc2N1CC | 2% | -2 | 11 | 11 | 5 | -3
COc1cc(/C=N/NC(=O)c2cccnc2)ccc1OCC(=O)N1CCOCC1 | -5% | 6 | 2 | 17 | 0 | 33*
Cc1ccc(NC(=O)c2nnn(-c3cccc(C(F)(F)F)c3)c2N)cc1 | -2% | -2 | 0 | 9 | 0 | -4
Cn1cc([N+](=O)[O-])cc1-c1nc2ccccc2n1C | -1% | -3 | 3 | -34* | 0 | 5
CC(=O)Nc1c(C)nn(-c2ccc([N+](=O)[O-])cc2)c1C | -2% | 0 | 1 | -13 | 0 | 37*
CCCc1nc(SC)[nH]c(=O)c1C | -1% | -1 | 1 | -3 | 0 | 34*
Clc1cccc(-c2ccc(/C=N/n3cnnc3)o2)c1Cl | -2% | -5 | 1 | -61* | -1 | -2
Cc1nc2ccccc2n1C1CCN(CC(=O)NCc2ccc(F)cc2)CC1 | -5% | -1 | 1 | -43* | -1 | 4
COc1ccc(C(C#N)=Cc2ccccc2OC)cc1 | -2% | . | . | . | . | .
CCOc1ccc2nc(/N=C/c3nc(-c4ccc(Br)cc4)oc3O)sc2c1 | -3% | -11 | 37* | 9 | 20 | -4
O=C(NCCc1ccc(Cl)cc1)c1ccc(=O)[nH]c1 | 3% | -2 | 2 | -6 | -1 | 0
CCc1ccc(NC(=O)C(C)OC(=O)c2cc(=O)[nH]c3ccc(S(=O)(=O)Nc4ccc(F)cc4)cc23)cc1 (configuration not stated) | ? | -12 | 3 | -37* | 0 | -20

Screens: PubChem, National Center for Advancing Translational Sciences (NCATS)
